Among the data in PubChem BioAssay (Tox21) are Potency and max activation values, retold here.

Assay [1] is described as follows: Caspase-3/7 induction in HepG2 cells by small molecules, qHTS assay (AID 1346978). Note: % is set by controls: 0 for no effect and ±100 for the full control effect; nearly all actives have a fitted effect of over 15% in size. In a few lines:
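Caspase-3/7 induction was measured by Caspase-Glo 3/7 luminescence (30 min, room temperature) after a 17 hr compound exposure of wild-type HepG2 cells seeded at 2,000 per well and pre-incubated 5 hr.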
For orientation: Quantitative high-throughput screening tests each substance at several concentrations.

Assay [2] in a line: Caspase-3/7 induction in CHO-K1 cells by small molecules, qHTS cell viability counter screen (AID 1346979). Note: nearly all actives have a fitted effect of over 35% in size. Note: potency is the fitted concentration of half-maximal effect. In a few lines:
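Multiplexed with Caspase-Glo 3/7 in CHO-K1 cells, this counter screen added CellTiter-Fluor after 16hr of compound exposure and recorded fluorescence 1hr later.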

The nature of assay [3]: Caspase-3/7 induction in CHO-K1 cells by small molecules, qHTS assay (AID 1346980). Note: % is set by controls: 0 for no effect and ±100 for the full control effect; nearly all actives have a fitted effect of over 15% in size. In outline:
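Luminescent Caspase-Glo 3/7 read (30min, room temperature) quantified apoptosis induction. Cells were wild-type CHO-K1, treated with compound for 17hr at 37 C and 5% CO2.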

The target in assay [4] is Nuclear receptor subfamily 1 group I member 2 (Homo sapiens) (UniProt O75469). The assay can be described thus: Human pregnane X receptor (PXR) small molecule agonists, qHTS assay (AID 1346982). For activation: % is set by controls: 0 for no effect and ±100 for the full control effect. Note: nearly all actives have a fitted effect of over 35% in size. Note: potency is the fitted concentration of half-maximal effect. In a few lines:
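PXR-Luc HepG2 cells (CYP3A4 promoter-driven luciferase) were seeded in medium with 5% charcoal-stripped FBS, left 5 hr at 37 C, then exposed to compounds in DMSO for 24 hr. Luminescence was read after ONE-Glo addition.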

For assay [5], the target named is Acetylcholinesterase (Homo sapiens) (UniProt P22303). The assay can be described thus: Acetylcholinesterase (AChE) small molecule antagonists: colormetric cell-based qHTS assay (AID 1347395; calls by dose curve; note: % is set by controls: 0 for no effect and ±100 for the full control effect; nearly all actives have a fitted effect of over 30% in size). In a few lines:
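In this cell-based qHTS, attached SH-SY5Y cells were treated with test chemicals for 30 min, after which acetylthiocholine hydrolysis was followed by DTNB colour development over 90 min at 37 C.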

Assay [6] shares this target. Kind of assay: Acetylcholinesterase (AChE) small molecule antagonists: fluorescence cell-based qHTS assay (AID 1347398; calls by dose curve; note: % is set by controls: 0 for no effect and ±100 for the full control effect; nearly all actives have a fitted effect of over 50% in size). Particulars: Potency: AChE activity. In a few lines:
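Fluorimetric cell-based assay: intact SH-SY5Y cells, 30 min compound preincubation at 37 C, acetylthiocholine substrate with thiol probe Thiolite Green, 40 min RT development, fluorescence 490/520 nm.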

Assay [7] has the same target. The assay can be described thus: Acetylcholinesterase (AChE) small molecule antagonists: enzyme-based qHTS assay with human liver microsomes (AID 1347399; calls by dose curve; note: % is set by controls: 0 for no effect and ±100 for the full control effect; nearly all actives have a fitted effect of over 60% in size). The note with it: Potency: qHTS inhibition. In outline: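 Recombinant human AChE (50 mU/mL in the enzyme mix) and human liver microsomes (0.25 mg/mL final) were preincubated with compound and NADPH (0.25 mg/mL final) for 30 min at 37 C. Acetylthiocholine/DTNB was then added; thiocholine was read colorimetrically after 10 min at room temperature.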

Assay [8] addresses Cytochrome P450 2C19 (Homo sapiens) (UniProt P33261). The assay can be described thus: Cytochrome P450 Family 2 Subfamily C Member 19 (CYP2C19) small molecule antagonists: luciferase reporter qHTS assay (AID 1671197). Note: nearly all actives have a fitted effect of over 65% in size. Note: potency is the fitted concentration of half-maximal effect. In a few lines: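 Inhibition of CYP2C19 was scored from loss of luminescence in a P450-Glo proluciferin substrate assay, NADPH-started and run 1 h at 37C, with ketoconazole as positive control.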
A general note: Reporter assays use an easily measured gene product as a stand-in for the process of interest.

Assay [9] concerns the target Cytochrome P450 2C9 (Homo sapiens) (UniProt P11712). The assay can be described thus: Cytochrome P450 Family 2 Subfamily C Member 9 (CYP2C9) small molecule antagonists: luciferase reporter qHTS assay (AID 1671198). Note: nearly all actives have a fitted effect of over 50% in size. Note: potency is the fitted concentration of half-maximal effect. In outline:
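Enzyme-substrate mix preincubated with compound 10 min at room temperature; reaction started with NADPH regeneration solution, 1 h 37C. Luminescent luciferin product read after 20 min detection reagent.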

The target in assay [10] is Cytochrome P450 1A2 (Homo sapiens) (UniProt P05177). The assay can be described thus: Cytochrome P450 Family 1 Subfamily A Member 2 (CYP1A2) small molecule antagonists: luciferase reporter qHTS assay (AID 1671199). Note: nearly all actives have a fitted effect of over 50% in size. Note: potency is the fitted concentration of half-maximal effect. In a few lines:
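Human CYP1A2 activity measured with a P450-Glo proluciferin substrate; compounds in DMSO preincubated 10 min at room temperature with enzyme-substrate mix, then NADPH regeneration system added for 1 h. Luciferin detection reagent, 20 min, luminescence read.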

For assay [11], the target named is Voltage-gated inwardly rectifying potassium channel KCNH2 (Homo sapiens) (UniProt Q12809). The assay can be described thus: Human Ether-a-go-go-Related Gene (hERG) channel small molecule antagonists: fluorescence cell-based qHTS assay (AID 1671200).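 Note: hERG-expressing U2OS cells given a thallium stimulus after FluxOR II dye loading; series mostly up to about 77 µM; % is set by controls: 0 for no effect and ±100 for the full control effect; nearly all actives have a fitted effect of over 50% in size.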 In a few lines:
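Cell line hERG-U2OS; dye FluxOR II, 1 h RT dark; Tl+ stimulus; ex 480/em 540 nm, read each second for 2 min.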
For orientation: Block of hERG is tested as a sign of cardiac risk.

Assay [12] has as its target Cytochrome P450 3A4 (Homo sapiens) (UniProt P08684). Kind of assay: Cytochrome P450 Family 3 Subfamily A Member 4 (CYP3A4) small molecule antagonists: luciferase reporter qHTS assay (AID 1671201). In a few lines:
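Room-temperature assay throughout: 10 min compound–enzyme/substrate preincubation, 1 h reaction after NADPH regeneration solution, 20 min detection. Luciferin formed from proluciferin substrate is quantified by luminescence.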

The target in assay [13] is Acetylcholinesterase (Homo sapiens) (UniProt P22303). The assay can be described thus: Acetylcholinesterase (AChE) small molecule antagonists: enzyme-based qHTS assay (AID 1347397; calls by dose curve; note: % is set by controls: 0 for no effect and ±100 for the full control effect; nearly all actives have a fitted effect of over 55% in size). Particulars: Potency: AChE enzyme activity inhibition. In outline:
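Absorbance-based detection of thiocholine with DTNB served as the read-out. Recombinant human AChE was exposed to compound for 30 min at RT before a 10 min RT incubation with acetylthiocholine.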

Assay [14] concerns the target Cytochrome P450 2D6 (Homo sapiens) (UniProt P10635). Kind of assay: Cytochrome P450 Family 2 Subfamily D Member 6 (CYP2D6) small molecule antagonists: luciferase reporter qHTS assay (AID 1671196). Note: nearly all actives have a fitted effect of over 50% in size. Note: potency is the fitted concentration of half-maximal effect. In outline: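 CYP2D6 enzyme–substrate mix was held with compound for 10 min at room temperature, then NADPH regeneration solution was added and the reaction ran 1 h at room temperature. Luciferin product was detected by luminescence after 20 min with detection reagent.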

Assay [15] concerns the target Nuclear receptor subfamily 1 group I member 2 (Rattus norvegicus) (UniProt Q9R1A7). Kind of assay: Rat pregnane X receptor (rPXR) activation by small molecules, qHTS assay (AID 1346983). Note: % is set by controls: 0 for no effect and ±100 for the full control effect; nearly all actives have a fitted effect of over 20% in size. Particulars: rPXR luciferase reporter cells, One-Glo luminescence, 24 h; max activation: active compounds read high. In a few lines: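 Luminescent readout (One-Glo luciferase, 30 min room temperature) followed 24 hr compound treatment at 37 C of rPXR cells plated 2,000 per well and preincubated 5hr; qHTS format with compounds delivered in DMSO.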

In assay [16] the target is Nuclear receptor subfamily 1 group I member 2 (Homo sapiens) (UniProt O75469). Kind of assay: CYP3A4 induction through human pregnane X receptor (PXR) by small molecules, qHTS assay (AID 1346984). Note: potency is the fitted concentration of half-maximal effect; nearly all actives have a fitted effect of over 40% in size. In outline:
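DPX-2 cells (HepG2 co-transfected with PXR and CYP3A4 promoter-luciferase) treated with compounds 24 h at 37C; luciferin-IPA CYP3A4 substrate 3uM final added for 3 h, then One-Glo; luminescence read. qHTS format.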

For assay [17] the target is unchanged. The assay can be described thus: Human pregnane X receptor (PXR) activation by small molecules, qHTS assay (AID 1346985). For activation: % is set by controls: 0 for no effect and ±100 for the full control effect. Note: nearly all actives have a fitted effect of over 40% in size. Note: potency is the fitted concentration of half-maximal effect. In outline: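 DPX-2 cells (HepG2 co-transfected with a PXR response element and a CYP3A4-promoter luciferase construct) were seeded at 2,000 per well, rested 5 hr at 37C, then exposed to DMSO-dissolved compounds for 24 hr. Activation was read as luciferase luminescence.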

Assay [18] can be described thus: Caspase-3/7 induction in HepG2 cells by small molecules, qHTS cell viability counter screen (AID 1346981). Note: series mostly up to about 92 µM; % is set by controls: 0 for no effect and ±100 for the full control effect; nearly all actives have a fitted effect of over 30% in size. In a few lines: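 Wild-type HepG2 cells (2,000/well) were allowed to settle for 5 hr at 37 C, 5% CO2, then dosed with compounds in DMSO by pin transfer. After 16 hr at 37 C, CellTiter-Fluor was added and fluorescence read 1 hr later.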

A number with no mark means an inactive call. Results filed as inconclusive are left out. Active and inactive are the calls of the source. Unless noted, calls come from the whole dose curve; as a rule, active = well fitted curve in the direction sought with a large enough effect in the repeat runs; inconclusive = weak or mixed curves; inactive = no such curve, though single readings can be large; an effect the other way counts as inactive or inconclusive.

Chain of Cytochrome P450 3A4 (Homo sapiens) (P08684 whole entry, looked up): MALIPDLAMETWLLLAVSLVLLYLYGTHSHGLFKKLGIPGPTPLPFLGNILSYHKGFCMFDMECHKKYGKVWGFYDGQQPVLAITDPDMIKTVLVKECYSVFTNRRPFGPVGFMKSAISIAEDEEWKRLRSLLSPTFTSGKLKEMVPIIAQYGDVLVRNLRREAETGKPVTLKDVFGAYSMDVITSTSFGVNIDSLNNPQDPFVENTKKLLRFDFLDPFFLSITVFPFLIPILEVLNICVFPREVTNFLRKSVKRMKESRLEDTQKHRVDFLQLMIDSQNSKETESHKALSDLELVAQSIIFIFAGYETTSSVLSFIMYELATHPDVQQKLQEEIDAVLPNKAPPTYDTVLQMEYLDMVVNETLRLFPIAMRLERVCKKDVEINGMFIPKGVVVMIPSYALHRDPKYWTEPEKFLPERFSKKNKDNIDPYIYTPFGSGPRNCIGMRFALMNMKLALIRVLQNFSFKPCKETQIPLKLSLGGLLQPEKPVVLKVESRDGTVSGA
Chain of Acetylcholinesterase (Homo sapiens) (P22303 whole entry, looked up): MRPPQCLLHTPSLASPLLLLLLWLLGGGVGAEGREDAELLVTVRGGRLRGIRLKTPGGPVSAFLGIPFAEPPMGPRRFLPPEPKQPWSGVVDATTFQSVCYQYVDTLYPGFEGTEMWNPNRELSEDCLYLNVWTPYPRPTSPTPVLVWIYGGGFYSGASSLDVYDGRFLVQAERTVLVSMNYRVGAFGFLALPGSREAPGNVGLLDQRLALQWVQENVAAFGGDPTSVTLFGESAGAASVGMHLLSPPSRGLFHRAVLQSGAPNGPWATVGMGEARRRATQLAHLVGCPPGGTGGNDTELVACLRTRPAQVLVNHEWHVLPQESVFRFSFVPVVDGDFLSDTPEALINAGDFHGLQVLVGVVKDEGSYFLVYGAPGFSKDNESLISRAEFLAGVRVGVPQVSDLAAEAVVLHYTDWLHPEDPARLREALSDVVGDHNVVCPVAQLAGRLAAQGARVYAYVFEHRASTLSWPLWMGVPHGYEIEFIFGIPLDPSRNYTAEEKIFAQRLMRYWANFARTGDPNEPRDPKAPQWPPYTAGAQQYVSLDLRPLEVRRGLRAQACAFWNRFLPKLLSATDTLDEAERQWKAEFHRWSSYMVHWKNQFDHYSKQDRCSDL
Chain of Cytochrome P450 2C19 (Homo sapiens) (P33261 whole entry, looked up): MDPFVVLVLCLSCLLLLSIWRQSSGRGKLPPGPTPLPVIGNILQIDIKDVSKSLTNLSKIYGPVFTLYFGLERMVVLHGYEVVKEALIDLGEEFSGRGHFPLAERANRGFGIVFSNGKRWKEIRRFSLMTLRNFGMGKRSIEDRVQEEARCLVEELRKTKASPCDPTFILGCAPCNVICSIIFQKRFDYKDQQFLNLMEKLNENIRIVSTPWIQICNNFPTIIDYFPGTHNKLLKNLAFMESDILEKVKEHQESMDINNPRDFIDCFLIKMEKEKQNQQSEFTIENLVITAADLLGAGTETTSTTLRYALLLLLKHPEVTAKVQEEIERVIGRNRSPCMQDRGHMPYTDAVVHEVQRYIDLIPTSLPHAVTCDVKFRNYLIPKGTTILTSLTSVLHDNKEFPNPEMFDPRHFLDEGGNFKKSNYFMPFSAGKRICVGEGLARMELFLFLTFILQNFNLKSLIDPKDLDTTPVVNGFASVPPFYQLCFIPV
Chain of Cytochrome P450 1A2 (Homo sapiens) (P05177 whole entry, looked up): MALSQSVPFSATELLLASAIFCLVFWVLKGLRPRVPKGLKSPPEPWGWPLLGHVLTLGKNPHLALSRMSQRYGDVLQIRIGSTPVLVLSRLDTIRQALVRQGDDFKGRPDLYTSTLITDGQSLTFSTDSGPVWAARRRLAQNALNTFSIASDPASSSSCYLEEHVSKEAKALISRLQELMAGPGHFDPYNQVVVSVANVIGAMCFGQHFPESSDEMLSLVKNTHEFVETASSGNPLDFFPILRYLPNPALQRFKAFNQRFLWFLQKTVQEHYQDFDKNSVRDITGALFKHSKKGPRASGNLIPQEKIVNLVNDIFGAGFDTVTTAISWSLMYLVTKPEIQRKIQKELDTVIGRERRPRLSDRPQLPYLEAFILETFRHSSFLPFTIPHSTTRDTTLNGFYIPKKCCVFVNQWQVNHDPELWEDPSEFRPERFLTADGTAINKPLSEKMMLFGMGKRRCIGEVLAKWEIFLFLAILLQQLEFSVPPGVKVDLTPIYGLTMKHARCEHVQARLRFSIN
Chain of Nuclear receptor subfamily 1 group I member 2 (Homo sapiens) (O75469 whole entry, looked up): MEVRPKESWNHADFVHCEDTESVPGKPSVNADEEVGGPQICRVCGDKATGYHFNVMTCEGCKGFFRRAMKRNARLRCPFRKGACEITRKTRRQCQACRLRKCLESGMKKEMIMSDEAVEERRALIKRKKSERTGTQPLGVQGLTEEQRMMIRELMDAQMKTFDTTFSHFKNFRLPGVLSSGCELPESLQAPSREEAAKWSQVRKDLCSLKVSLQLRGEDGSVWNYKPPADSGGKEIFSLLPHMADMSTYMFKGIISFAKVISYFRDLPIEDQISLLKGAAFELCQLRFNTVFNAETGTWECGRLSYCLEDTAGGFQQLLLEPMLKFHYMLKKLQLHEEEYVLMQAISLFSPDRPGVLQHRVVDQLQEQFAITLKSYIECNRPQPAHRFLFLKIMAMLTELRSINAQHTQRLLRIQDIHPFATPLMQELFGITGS
Chain of Nuclear receptor subfamily 1 group I member 2 (Rattus norvegicus) (Q9R1A7 whole entry, looked up): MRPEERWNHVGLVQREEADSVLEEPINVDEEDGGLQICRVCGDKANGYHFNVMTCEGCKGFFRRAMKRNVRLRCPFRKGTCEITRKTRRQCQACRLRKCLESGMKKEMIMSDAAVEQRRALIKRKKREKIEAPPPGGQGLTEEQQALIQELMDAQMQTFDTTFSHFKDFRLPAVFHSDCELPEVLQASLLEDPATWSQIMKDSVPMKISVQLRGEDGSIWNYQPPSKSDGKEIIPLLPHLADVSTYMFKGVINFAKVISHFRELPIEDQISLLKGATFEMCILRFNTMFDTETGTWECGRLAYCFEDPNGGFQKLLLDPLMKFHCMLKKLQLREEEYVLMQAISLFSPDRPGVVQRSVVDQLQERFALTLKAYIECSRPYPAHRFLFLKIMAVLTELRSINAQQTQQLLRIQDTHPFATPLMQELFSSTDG
Chain of Voltage-gated inwardly rectifying potassium channel KCNH2 (Homo sapiens) (Q12809 whole entry, looked up): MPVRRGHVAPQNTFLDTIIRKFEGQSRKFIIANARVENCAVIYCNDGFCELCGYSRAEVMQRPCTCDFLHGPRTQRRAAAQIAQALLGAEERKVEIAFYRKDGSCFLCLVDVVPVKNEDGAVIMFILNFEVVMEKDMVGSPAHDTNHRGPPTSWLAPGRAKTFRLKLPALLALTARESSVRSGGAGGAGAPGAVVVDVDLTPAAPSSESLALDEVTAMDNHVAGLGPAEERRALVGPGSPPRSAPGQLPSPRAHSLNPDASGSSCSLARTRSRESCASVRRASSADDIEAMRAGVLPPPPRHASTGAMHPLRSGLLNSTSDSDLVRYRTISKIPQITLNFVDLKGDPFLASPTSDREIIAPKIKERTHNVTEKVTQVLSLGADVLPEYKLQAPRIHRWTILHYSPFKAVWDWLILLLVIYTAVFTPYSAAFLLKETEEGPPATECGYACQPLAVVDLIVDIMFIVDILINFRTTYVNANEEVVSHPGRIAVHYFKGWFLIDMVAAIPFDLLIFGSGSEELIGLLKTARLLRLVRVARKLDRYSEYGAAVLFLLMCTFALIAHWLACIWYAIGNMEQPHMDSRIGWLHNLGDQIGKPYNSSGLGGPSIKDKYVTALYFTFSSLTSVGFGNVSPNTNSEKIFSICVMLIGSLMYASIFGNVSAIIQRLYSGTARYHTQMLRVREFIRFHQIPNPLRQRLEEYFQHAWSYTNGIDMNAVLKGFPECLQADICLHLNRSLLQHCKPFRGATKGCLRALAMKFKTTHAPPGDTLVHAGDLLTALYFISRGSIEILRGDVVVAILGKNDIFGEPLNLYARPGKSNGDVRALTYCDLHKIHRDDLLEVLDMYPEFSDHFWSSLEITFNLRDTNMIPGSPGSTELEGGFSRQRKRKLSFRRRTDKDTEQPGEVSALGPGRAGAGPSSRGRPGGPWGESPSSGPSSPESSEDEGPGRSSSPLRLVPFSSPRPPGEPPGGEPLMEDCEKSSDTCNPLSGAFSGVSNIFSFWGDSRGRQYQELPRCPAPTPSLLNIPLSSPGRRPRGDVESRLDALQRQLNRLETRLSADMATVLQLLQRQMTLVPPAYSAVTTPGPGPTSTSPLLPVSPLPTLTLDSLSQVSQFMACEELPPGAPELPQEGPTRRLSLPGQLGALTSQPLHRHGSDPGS
Chain of Cytochrome P450 2C9 (Homo sapiens) (P11712 whole entry, looked up): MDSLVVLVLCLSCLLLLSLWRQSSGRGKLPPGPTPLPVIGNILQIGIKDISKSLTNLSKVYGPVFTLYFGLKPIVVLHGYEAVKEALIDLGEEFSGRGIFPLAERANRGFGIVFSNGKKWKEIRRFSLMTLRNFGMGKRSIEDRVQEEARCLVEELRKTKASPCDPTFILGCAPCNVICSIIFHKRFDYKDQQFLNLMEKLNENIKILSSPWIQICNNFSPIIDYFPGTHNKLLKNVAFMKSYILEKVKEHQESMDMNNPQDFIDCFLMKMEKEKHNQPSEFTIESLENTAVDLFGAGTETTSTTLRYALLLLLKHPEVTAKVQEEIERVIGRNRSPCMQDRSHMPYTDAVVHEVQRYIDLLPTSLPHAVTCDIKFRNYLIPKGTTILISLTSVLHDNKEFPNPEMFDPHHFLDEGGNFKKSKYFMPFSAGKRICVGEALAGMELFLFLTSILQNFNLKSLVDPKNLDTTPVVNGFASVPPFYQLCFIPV

`Nc1ccc([N+](=O)[O-])cc1[N+](=O)[O-]`: the Potency result in [1], in assay [3], in [4], in assay [5], in [6] and in assay [7] was “inactive” each time. The Potency entry in assay [8], in assay [9], in assay [11] and in [12] was “inactive” throughout. Besides, the values for the Potency in assay [2] and in assay [10] were 47.3 µM (active) and 6.92 µM (active), respectively.

In the case of `CCBr`, the Potency entry in assay [1], in assay [2], in assay [3], in assay [4], in assay [5] and in assay [13] was “inactive” each time. Besides, the Potency entry in [6], in [7], in assay [8], in assay [11] and in assay [12] was “inactive” throughout.

Take `Cl/C=C\C[N+]12CN3CN(CN(C3)C1)C2`: the Potency result in assay [1], in assay [2], in assay [3], in [4], in assay [6] and in assay [7] was “inactive” each time. The Potency entry in [8], in assay [9], in assay [10], in [11] and in assay [12] was “inactive” in each case. The Potency in assay [14] was 71 µM (active).

On to `CC(C)N(CCC(C(N)=O)(c1ccccc1)c1ccccn1)C(C)C` (centres undefined), for which the Potency entry in assay [1], in assay [2], in assay [3], in [5], in [13] and in assay [6] was “inactive” in each case. Further, the Potency result in [7] is “inactive”. In addition, the max activation in assay [15] was -7.32%.

In the case of `Cn1cc[n+](C)c1` (tested in a mixture with another compound), the Potency entry in assay [1], in assay [2], in assay [3], in assay [4], in assay [5] and in [13] was “inactive” each time. In addition, the Potency result in [6], in assay [7], in assay [14], in [9], in [10] and in [11] was “inactive” throughout. For the same molecule, the Potency entry in assay [12] is “inactive”.

For the molecule `N#CCC#N`, the Potency entry in assay [1], in assay [3], in [5], in assay [6], in [7] and in assay [8] was “inactive” each time. In addition, the Potency result in assay [10] and in assay [11] was “inactive” throughout. In addition, the Potency in assay [2] is 30.6 µM (active); in [9], 63.3 µM (active).

`Clc1cccc(SC2CCNCC2)n1`: the Potency result in assay [1], in assay [2], in assay [3], in assay [13], in assay [6] and in assay [7] was “inactive” throughout. For the same molecule, the Potency entry in [11] was “inactive”.

With `C#CCOC(C(=O)OCCN(C)C)(c1ccccc1)c1ccccc1`, the Potency result in assay [1], in [2], in assay [3], in assay [17] and in [10] was “inactive” each time. In assay [15], the max activation is -6.97%. Besides, the Potency is 15.8 µM (active) in assay [16], 3.47 µM (active) in assay [14], 1.95 µM (active) in assay [8] and 2.19 µM (active) in assay [9].

For `CC(=O)C(C)(C)C`, the Potency entry in [1], in [2], in assay [3], in assay [4], in assay [5] and in [6] was “inactive” in each case. The Potency result in assay [7], in [14], in assay [8], in assay [9], in [11] and in assay [12] was “inactive” throughout. Also, the Potency in assay [10] was 37 µM (active).

With `c1ccc(CN2CCNCC2)cc1`, the Potency result in [1], in assay [3], in assay [18], in [4], in assay [5] and in assay [13] was “inactive” in each case. For the same molecule, the Potency entry in [6], in assay [7], in assay [8], in assay [9], in [10] and in assay [11] was “inactive” in each case. In [12], the Potency result is “inactive”. The Potency in assay [14] is 17.2 µM (active).

For `CCC(COC(=O)c1cc(OC)c(OC)c(OC)c1)(c1ccccc1)N(C)C` (centres undefined), the Potency entry in [1], in [3], in [18], in assay [5], in assay [13] and in assay [7] was “inactive” each time. The Potency entry in [10] was “inactive”. For the same molecule, the Potency in assay [4] was 29.8 µM (active); in assay [16], 15.8 µM (active); in assay [17], 25.1 µM (active); in assay [14], 0.55 µM (active); in assay [8] it was 24.5 µM (active); in [9] it was 15.5 µM (active). Besides, in assay [15], the max activation is -1.12%.
